Results filed as inconclusive are left out. A call without a number means that no potency is given here. Calls of active or inactive are those of the source. Calls follow the shape of the full dose curve.
Target: Acetylcholinesterase (Homo sapiens) (UniProt P22303)
Experiment: Acetylcholinesterase (AChE) small molecule antagonists: colormetric cell-based qHTS assay (AID 1347395); also: nearly all actives have a fitted effect of over 30% in size
Details: SH-SY5Y cells AChE activity, colorimetric (Ellman); series mostly up to 115 µM
In short: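 Colorimetric read-out: DTNB detects thiocholine released when cellular AChE in SH-SY5Y cells hydrolyses acetylthiocholine. Cells attached overnight, received compound for 30 min at 37 C, then substrate mix for 90 min at 37 C.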
Potency is read from the fitted curve at half-maximal effect.

Sequence of Acetylcholinesterase (Homo sapiens) (P22303 whole entry, looked up): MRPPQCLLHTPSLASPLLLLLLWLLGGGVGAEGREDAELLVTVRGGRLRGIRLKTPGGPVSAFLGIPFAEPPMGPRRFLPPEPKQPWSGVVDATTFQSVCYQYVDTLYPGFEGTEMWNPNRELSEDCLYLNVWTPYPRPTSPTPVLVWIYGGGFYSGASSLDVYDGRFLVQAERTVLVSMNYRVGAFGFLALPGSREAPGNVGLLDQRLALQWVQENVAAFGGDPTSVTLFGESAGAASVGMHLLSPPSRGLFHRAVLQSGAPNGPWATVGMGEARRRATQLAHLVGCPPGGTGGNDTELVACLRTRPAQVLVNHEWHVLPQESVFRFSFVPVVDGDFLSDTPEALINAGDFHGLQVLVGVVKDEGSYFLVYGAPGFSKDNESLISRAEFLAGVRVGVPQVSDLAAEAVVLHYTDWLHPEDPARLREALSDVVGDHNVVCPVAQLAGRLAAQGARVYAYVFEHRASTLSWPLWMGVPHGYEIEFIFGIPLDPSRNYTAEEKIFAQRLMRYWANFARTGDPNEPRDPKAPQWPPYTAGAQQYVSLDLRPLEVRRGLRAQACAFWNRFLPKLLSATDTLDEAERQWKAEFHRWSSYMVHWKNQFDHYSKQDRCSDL

Row | SMILES | Potency | activity, negative = inhibition
1 | Cc1cn([C@H]2C[C@H](N=[N+]=[N-])[C@@H](CO)O2)c(=O)[nH]c1=O | inactive | –
2 | CCn1cc(C(=O)O)c(=O)c2cc(F)c(N3CCNCC3)nc21 | inactive | –
3 | CCCCCCCCCCCCI | inactive | –
4 | O=C(Nc1ccc(C(=O)O)c(O)c1)c1ccccc1 | inactive | –
5 | CCCCCCCC(=O)Oc1c(Br)cc(C#N)cc1Br | inactive | –
6 | CCC(O)OCCCOC (stereo not given) | inactive | –
7 | Cc1ccccc1Cl | inactive | –
8 | Cc1cccc(OCC(O)CNC(C)(C)C)c1C (stereo not given) | inactive | –
9 | CC(=O)O[C@H]1C[C@@H]2CC[C@@]1(C)C2(C)C | inactive | –
10 | CC1(C)OC[C@@H]2O[C@@]3(C(=O)O)OC(C)(C)O[C@H]3[C@@H]2O1 | inactive | –
11 | O=C1CC(c2ccc(Cl)cc2)CC(=O)N1 | inactive | –
12 | O=C1CCc2ccccc2O1 | inactive | –
13 | COCCOCCOCCO | inactive | –
14 | c1cc(CN2CCCCC2)cc(OCCCNc2nc3ccccc3s2)c1 | 15.5 µM (active) | –
15 | N#Cc1cc2ccccc2c2ccccc12 | inactive | –
16 | CN1CCN(C)CC1 | inactive | –
17 | CCCCCCCCOC(C)=O | inactive | –
18 | CNC1(C)C2CCC(C2)C1(C)C (stereo not given) | inactive | –
19 | CCCOC(=O)CCCCC(=O)OCCC | inactive | –
20 | Cc1cccc(C(=O)O)c1 | inactive | –

Row | SMILES | Potency | activity, negative = inhibition
21 | COC(=O)c1ccccc1C | inactive | –
22 | CCO/C([O-])=N/c1c[n+](N2CCOCC2)no1 | inactive | –
23 | CC(C)(C)c1ccc(O)c(C(C)(C)C)c1 | inactive | –
24 | CCC(=O)OCc1ccccc1 | inactive | –
25 | Oc1ccccc1F | inactive | –
26 | CCC(=O)CC(C)CC (stereo not given) | – | -0.199% [at 0.435 µM] (inactive)
27 | NNc1nc(-c2ccc([N+](=O)[O-])cc2)cs1 | inactive | –
28 | OC1OC[C@@H](O)[C@H](O)[C@H]1O (stereo not given in full) | inactive | –
29 | Nc1nc2ccccc2[nH]1 | inactive | –
30 | Cc1ccc(C(=O)O)o1 | inactive | –
31 | CCCCC(=O)O[C@]1(C(=O)CO)[C@@H](C)C[C@H]2[C@@H]3CCC4=CC(=O)C=C[C@]4(C)[C@@]3(F)[C@@H](O)C[C@@]21C | inactive | –
32 | CC1=C(C/C=C(\C)CCC[C@H](C)CCC[C@H](C)CCCC(C)C)C(=O)c2ccccc2C1=O | inactive | –
33 | C=CC(=O)Nc1cc2c(Nc3ccc(F)c(Cl)c3)ncnc2cc1OCCCN1CCOCC1 | inactive | –
34 | O[C@@H](c1cc(C(F)(F)F)nc2c(C(F)(F)F)cccc12)[C@H]1CCCCN1 | inactive | –
35 | CCCCCCCCCCCCCCCCCC#N | inactive | –
36 | CCOc1ccc(NC(C)=O)cc1 | inactive | –
37 | CCNc1ccccc1 | inactive | –
38 | CC(C)(C)c1cccc(C(C)(C)C)c1O | inactive | –
39 | CN(C)CCN1CCOCC1 | inactive | –
40 | CC(C)(C)c1cc(CCC(=O)OCC(COC(=O)CCc2cc(C(C)(C)C)c(O)c(C(C)(C)C)c2)(COC(=O)CCc2cc(C(C)(C)C)c(O)c(C(C)(C)C)c2)COC(=O)CCc2cc(C(C)(C)C)c(O)c(C(C)(C)C)c2)cc(C(C)(C)C)c1O | inactive | –

Target: Acetylcholinesterase (Homo sapiens) (UniProt P22303)
Experiment: Acetylcholinesterase (AChE) small molecule antagonists: enzyme-based qHTS assay (AID 1347397); also: nearly all actives have a fitted effect of over 55% in size
Details: Potency: AChE enzyme activity inhibition; outcome: AChE enzyme activity inhibition; series mostly up to 115 µM
In short: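 rhAChE 50 mU/mL (dispensed) + cpd or DMSO, 30 min RT; add DTNB/acetylthiocholine cocktail, 10 min RT; colorimetric thiocholine readout. qHTS, 1536-well format.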

Row | SMILES | Potency | activity change, negative = inhibition
41 | Cc1cn([C@H]2C[C@H](N=[N+]=[N-])[C@@H](CO)O2)c(=O)[nH]c1=O | inactive | –
42 | CCn1cc(C(=O)O)c(=O)c2cc(F)c(N3CCNCC3)nc21 | inactive | –
43 | CCCCCCCCCCCCI | inactive | –
44 | O=C(Nc1ccc(C(=O)O)c(O)c1)c1ccccc1 | inactive | –
45 | CCCCCCCC(=O)Oc1c(Br)cc(C#N)cc1Br | inactive | –
46 | CCC(O)OCCCOC (stereo not given) | inactive | –
47 | Cc1ccccc1Cl | inactive | –
48 | Cc1cccc(OCC(O)CNC(C)(C)C)c1C (stereo not given) | inactive | –
49 | CC(=O)O[C@H]1C[C@@H]2CC[C@@]1(C)C2(C)C | inactive | –
50 | CC1(C)OC[C@@H]2O[C@@]3(C(=O)O)OC(C)(C)O[C@H]3[C@@H]2O1 | inactive | –
51 | O=C1CC(c2ccc(Cl)cc2)CC(=O)N1 | inactive | –
52 | O=C1CCc2ccccc2O1 | inactive | –
53 | COCCOCCOCCO | inactive | –
54 | c1cc(CN2CCCCC2)cc(OCCCNc2nc3ccccc3s2)c1 | 27.5 µM (active) | –
55 | N#Cc1cc2ccccc2c2ccccc12 | inactive | –
56 | CN1CCN(C)CC1 | inactive | –
57 | CCCCCCCCOC(C)=O | inactive | –
58 | CNC1(C)C2CCC(C2)C1(C)C (stereo not given) | inactive | –
59 | CCCOC(=O)CCCCC(=O)OCCC | inactive | –
60 | Cc1cccc(C(=O)O)c1 | inactive | –

Row | SMILES | Potency | activity change, negative = inhibition
61 | COC(=O)c1ccccc1C | inactive | –
62 | CCO/C([O-])=N/c1c[n+](N2CCOCC2)no1 | inactive | –
63 | CC(C)(C)c1ccc(O)c(C(C)(C)C)c1 | inactive | –
64 | CCC(=O)OCc1ccccc1 | inactive | –
65 | Oc1ccccc1F | inactive | –
66 | CCC(=O)CC(C)CC (stereo not given) | – | 1.36% [at 0.435 µM] (inactive)
67 | NNc1nc(-c2ccc([N+](=O)[O-])cc2)cs1 | inactive | –
68 | OC1OC[C@@H](O)[C@H](O)[C@H]1O (stereo not given in full) | inactive | –
69 | Nc1nc2ccccc2[nH]1 | inactive | –
70 | Cc1ccc(C(=O)O)o1 | inactive | –
71 | CCCCC(=O)O[C@]1(C(=O)CO)[C@@H](C)C[C@H]2[C@@H]3CCC4=CC(=O)C=C[C@]4(C)[C@@]3(F)[C@@H](O)C[C@@]21C | inactive | –
72 | CC1=C(C/C=C(\C)CCC[C@H](C)CCC[C@H](C)CCCC(C)C)C(=O)c2ccccc2C1=O | inactive | –
73 | C=CC(=O)Nc1cc2c(Nc3ccc(F)c(Cl)c3)ncnc2cc1OCCCN1CCOCC1 | inactive | –
74 | O[C@@H](c1cc(C(F)(F)F)nc2c(C(F)(F)F)cccc12)[C@H]1CCCCN1 | inactive | –
75 | CCCCCCCCCCCCCCCCCC#N | inactive | –
76 | CCOc1ccc(NC(C)=O)cc1 | inactive | –
77 | CCNc1ccccc1 | inactive | –
78 | CC(C)(C)c1cccc(C(C)(C)C)c1O | inactive | –
79 | CN(C)CCN1CCOCC1 | inactive | –
80 | CC(C)(C)c1cc(CCC(=O)OCC(COC(=O)CCc2cc(C(C)(C)C)c(O)c(C(C)(C)C)c2)(COC(=O)CCc2cc(C(C)(C)C)c(O)c(C(C)(C)C)c2)COC(=O)CCc2cc(C(C)(C)C)c(O)c(C(C)(C)C)c2)cc(C(C)(C)C)c1O | inactive | –

From PubChem BioAssay (Tox21)
